According to PubChem BioAssay (Tox21):
Inconclusive results are not listed. Where a call stands in place of a potency, no number is given. Unmarked numbers belong to inactive results. Calls of active or inactive are those of the source. Unless noted, calls follow the shape of the dose curve; as a rule, active = well fitted curve in the direction sought with a large enough effect in the repeat runs; inconclusive = weak or mixed curves; inactive = no such curve, though single readings can be large; an effect the other way counts as inactive or inconclusive. Non-standard residues stand in square brackets, D forms with d. Residues, ends and D or L forms follow the SMILES beside them. *: point of attachment. Sta = CC(C)C[C@H](N)[C@@H](O)CC(=O)O; Isovaleryl = CC(C)CC(=O)*

Assays:
[1] = qHTS assay to identify small molecule antagonists of the thyroid receptor (TR) signaling pathway (AID 743065); also: series mostly up to about 70 µM; nearly all actives have a fitted effect of over 55% in size
In short: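 GH3.TRE-Luc rat pituitary cells (two TREs driving luciferase) were dosed with compound, then stimulated with 1 nM T3 (final) for 23.5 h at 37 C. ONE-Glo luminescence was the read-out, with CellTiter-Fluor fluorescence as the cytotoxicity counter-screen.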

[2] = tested on: thyroid hormone receptor (rat, GH3 cells); experiment: qHTS assay to identify small molecule agonists of the thyroid receptor (TR) signaling pathway (AID 743066; calls by dose curve; also: potency is read from the fitted curve at half-maximal effect)
[3] = qHTS assay to identify small molecule antagonists of the estrogen receptor alpha (ER-alpha) signaling pathway - cell viability counter screen (AID 743074; calls by dose curve;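 also: HEK293 cells carrying ER-alpha-UAS-bla reporter stimulated with 17beta-estradiol; nearly all actives have a fitted effect of over 45% in size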)
Aromatase (Homo sapiens) = Aromatase (Homo sapiens) (UniProt P11511); experiment: qHTS assay to identify aromatase inhibitors (AID 743083); also: series mostly up to about 70 µM; nearly all actives have a fitted effect of over 55% in size
[4] = qHTS assay to identify aromatase inhibitors - cell viability counter screen (AID 743084);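 also: cells stimulated with testosterone during compound exposure; nearly all actives have a fitted effect of over 55% in size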
[5] = molecular target: Aryl hydrocarbon receptor (Homo sapiens) (UniProt P35869); experiment: qHTS assay to identify small molecule that activate the aryl hydrocarbon receptor (AhR) signaling pathway (AID 743085);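 also: HG2L7.5c1 human HepG2 liver cells with stably integrated DRE-driven firefly reporter; series mostly up to about 70 µM; nearly all actives have a fitted effect of over 15% in size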
In short: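 Reporter assay in engineered HepG2 line HG2L7.5c1, whose plasmid carries twenty dioxin responsive elements upstream of firefly luciferase. Treatment lasted 24 h at 37C; ONE-Glo luminescence gauged induction.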

[6] = qHTS assay to identify small molecule that activate the aryl hydrocarbon receptor (AhR) signaling pathway - cell viability counter screen (AID 743086);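 also: HepG2 liver cells carrying the AhR DRE luciferase reporter; series mostly up to about 70 µM; nearly all actives have a fitted effect of over 45% in size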
In short: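 HepG2-AhR-luc (HG2L7.5c1) cells, 4000/well, treated 24 h at 37 C with compound; viability measured as CellTiter-Fluor fluorescence after 30 min in the same wells as the luciferase read.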

[7] = molecular target: Peroxisome proliferator-activated receptor gamma (Homo sapiens) (UniProt P37231); experiment: qHTS assay to identify small molecule agonists of the peroxisome proliferator-activated receptor gamma (PPARg) signaling pathway (AID 743094; active = well fitted activation curve with a large enough effect in the signal ratio in the repeat runs, not every such curve was filed as active; the % refers to the signal ratio)
In short: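 Stably transfected HEK293H cells (GeneBLAzer PPARg UAS-bla) were incubated with test substances for 17 h at 37C after a 5 h pre-incubation; beta-lactamase activity was then detected by FRET substrate fluorescence.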

[8] = molecular target: Peroxisome proliferator-activated receptor gamma (Homo sapiens) (UniProt P37231); experiment: qHTS assay to identify small molecule antagonists of the peroxisome proliferator-activated receptor gamma (PPARg) signaling pathway (AID 743191; calls by dose curve; also: series mostly up to about 63 µM; nearly all actives have a fitted effect of over 30% in size)
In short: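 GeneBLAzer PPARg UAS-bla HEK293H cells, 5 h post-plating, exposed to compounds 17 h at 37C. LiveBLAzer B/G FRET substrate added for 1 h at room temperature; beta-lactamase reporter read by fluorescence intensity.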

[9] = qHTS assay for small molecule agonists of the antioxidant response element (ARE) signaling pathway (AID 743202; active = well fitted activation curve with a large enough effect in the signal ratio in the repeat runs, not every such curve was filed as active; the % refers to the signal ratio)
In short: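 ARE-bla HepG2 cells (beta-lactamase reporter under the antioxidant response element), plated 5 hours, then exposed to compounds 16 hours at 37 C. LiveBLAzer B/G FRET substrate added for 2 hours at room temperature; fluorescence intensity read.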

[10] = qHTS assay for small molecule activators of the heat shock response signaling pathway - cell viability counter screen (AID 743209); also: nearly all actives have a fitted effect of over 50% in size
In short: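 Quantitative HTS format, Tox21 10K library. HeLa cells carrying an HSE-driven beta-lactamase reporter were treated 5 h at 37 C, then assessed for viability by CellTiter-Glo luminescence.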

[11] = qHTS assay for small molecule activators of the heat shock response signaling pathway (AID 743210; active = well fitted activation curve with a large enough effect in the signal ratio in the repeat runs, with a control signal flat, not every such curve was filed as active; the % refers to the signal ratio; also: series mostly up to about 63 µM)
In short: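 HSE-bla HeLa cells (beta-lactamase reporter under heat shock response elements), plated overnight, then exposed to compounds 5 h at 37 C; LiveBLAzer B/G FRET substrate added, 2.5 h at room temperature, fluorescence intensity read.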

[12] = qHTS assay to identify small molecule antagonists of the peroxisome proliferator-activated receptor gamma (PPARg) signaling pathway - cell viability counter screen (AID 743194); also: nearly all actives have a fitted effect of over 55% in size
In short: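 Cytotoxicity counter screen in PPARg-bla HEK293H cells, same wells as reporter assay. Compounds plus 50 nM rosiglitazone (final) for 17 h at 37 C, then viability read by CellTiter-Glo luminescence.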

[13] = qHTS assay for small molecule agonists of the antioxidant response element (ARE) signaling pathway - cell viability counter screen (AID 743203; calls by dose curve; also: nearly all actives have a fitted effect of over 55% in size)
In short: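 Cells (ARE-bla HepG2, 2,000/well) receive DMSO-dissolved compounds after a 5 hrs rest. Plates incubate 16 hrs at 37C/5% CO2. CellTiter-Glo luminescence is then recorded after 30 min at room temperature.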

[14] = molecular target: Estrogen receptor (Homo sapiens) (UniProt P03372); experiment: qHTS assay to identify small molecule antagonists of the estrogen receptor alpha (ER-alpha) signaling pathway (AID 743069; active = well fitted curve in the direction sought with a large enough effect in the signal ratio in the repeat runs, not every such curve was filed as active; the % refers to the signal ratio)
In short: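 HEK293 ER-alpha-UAS-bla GripTite cells, held overnight in 2% charcoal-stripped FBS, 5,000 cells/well, preincubated 4 h, then compound plus 17beta-estradiol for 18 h at 37C. Beta-lactamase read by LiveBLAzer B/G FRET substrate, 2 h at room temperature.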

[15] = molecular target: Estrogen receptor (Homo sapiens) (UniProt P03372); experiment: qHTS assay to identify small molecule agonists of the estrogen receptor alpha (ER-alpha) signaling pathway (AID 743075; calls by dose curve)
[16] = molecular target: Estrogen receptor (Homo sapiens) (UniProt P03372); experiment: qHTS assay to identify small molecule agonists of the estrogen receptor alpha (ER-alpha) signaling pathway using the BG1 cell line (AID 743079); also: nearly all actives have a fitted effect of over 20% in size
[17] = qHTS assay to identify small molecule antagonists of the estrogen receptor alpha (ER-alpha) signaling pathway using the BG1 cell line (AID 743080; calls by dose curve;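 also: BG1 cells stimulated with 17beta-estradiol alongside compound; series mostly up to about 70 µM; nearly all actives have a fitted effect of over 25% in size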)
In short: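 Luciferase inhibition measured with ONE-Glo after 30 min at RT in BG1Luc4E2 cells given test compounds and 17beta-estradiol for 21.5 h at 37 C; CellTiter-Fluor viability read in the same wells beforehand.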

[18] = qHTS assay to identify small molecule antagonists of the estrogen receptor alpha (ER-alpha) signaling pathway using the BG1 cell line - cell viability counter screen (AID 743081);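 also: compound given together with 17beta-estradiol as the ER stimulus; series mostly up to about 70 µM; nearly all actives have a fitted effect of over 45% in size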
[19] = qHTS assay to identify small molecule agonists of the peroxisome proliferator-activated receptor delta (PPARd) signaling pathway - cell viability counter screen (AID 743211); also: nearly all actives have a fitted effect of over 55% in size
In short: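 Multiplexed format: after the 2 h room-temperature LiveBLAzer B/G FRET step, CellTiter-Glo was added to the same wells. Luminescence after 30 min gave cell viability; compound exposure was 17 h at 37C.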

Chain of Peroxisome proliferator-activated receptor gamma (Homo sapiens) (P37231 whole entry, looked up): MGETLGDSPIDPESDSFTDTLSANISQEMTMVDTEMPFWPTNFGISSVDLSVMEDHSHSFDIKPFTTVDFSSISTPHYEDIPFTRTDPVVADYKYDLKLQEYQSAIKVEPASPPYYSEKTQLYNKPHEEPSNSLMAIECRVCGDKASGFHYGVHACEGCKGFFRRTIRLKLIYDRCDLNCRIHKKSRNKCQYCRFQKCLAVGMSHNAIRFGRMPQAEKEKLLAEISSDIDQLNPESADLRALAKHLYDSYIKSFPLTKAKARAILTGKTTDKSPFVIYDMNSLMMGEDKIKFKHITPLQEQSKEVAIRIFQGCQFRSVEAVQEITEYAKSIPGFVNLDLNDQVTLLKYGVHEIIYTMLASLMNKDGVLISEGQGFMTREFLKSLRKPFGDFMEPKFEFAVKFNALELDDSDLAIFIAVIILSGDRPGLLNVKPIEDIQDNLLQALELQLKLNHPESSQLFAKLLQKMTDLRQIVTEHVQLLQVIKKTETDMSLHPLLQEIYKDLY
Chain of Aromatase (Homo sapiens) (P11511 whole entry, looked up): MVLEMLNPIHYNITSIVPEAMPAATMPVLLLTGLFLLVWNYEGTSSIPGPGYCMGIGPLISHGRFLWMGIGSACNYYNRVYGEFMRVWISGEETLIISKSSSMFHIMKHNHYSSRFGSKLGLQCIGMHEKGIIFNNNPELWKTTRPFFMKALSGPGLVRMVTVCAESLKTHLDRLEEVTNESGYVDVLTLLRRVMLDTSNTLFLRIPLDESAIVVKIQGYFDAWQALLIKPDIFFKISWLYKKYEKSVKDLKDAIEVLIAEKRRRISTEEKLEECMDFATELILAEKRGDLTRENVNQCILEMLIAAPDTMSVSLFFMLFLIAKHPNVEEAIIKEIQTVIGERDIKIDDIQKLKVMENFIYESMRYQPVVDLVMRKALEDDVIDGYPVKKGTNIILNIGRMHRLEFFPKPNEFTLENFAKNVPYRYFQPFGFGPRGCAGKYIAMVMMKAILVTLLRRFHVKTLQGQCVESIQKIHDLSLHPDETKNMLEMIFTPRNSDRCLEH
Chain of Estrogen receptor (Homo sapiens) (P03372 whole entry, looked up): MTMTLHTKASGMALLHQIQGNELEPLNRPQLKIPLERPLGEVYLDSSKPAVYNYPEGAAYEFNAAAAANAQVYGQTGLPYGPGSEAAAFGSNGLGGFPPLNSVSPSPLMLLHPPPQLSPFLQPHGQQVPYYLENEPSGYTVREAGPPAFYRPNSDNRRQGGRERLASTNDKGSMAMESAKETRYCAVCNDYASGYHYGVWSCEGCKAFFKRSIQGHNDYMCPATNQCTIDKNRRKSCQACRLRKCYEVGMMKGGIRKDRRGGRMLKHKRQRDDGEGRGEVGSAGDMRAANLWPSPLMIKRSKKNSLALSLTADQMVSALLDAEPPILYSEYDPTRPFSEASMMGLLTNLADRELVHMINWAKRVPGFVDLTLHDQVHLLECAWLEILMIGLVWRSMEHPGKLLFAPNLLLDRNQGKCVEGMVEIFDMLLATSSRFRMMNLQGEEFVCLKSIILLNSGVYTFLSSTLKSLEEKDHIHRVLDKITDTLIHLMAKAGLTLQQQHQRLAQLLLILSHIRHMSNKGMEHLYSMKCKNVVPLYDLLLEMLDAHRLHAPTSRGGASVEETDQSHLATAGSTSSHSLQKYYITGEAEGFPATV
Chain of Aryl hydrocarbon receptor (Homo sapiens) (P35869 whole entry, looked up): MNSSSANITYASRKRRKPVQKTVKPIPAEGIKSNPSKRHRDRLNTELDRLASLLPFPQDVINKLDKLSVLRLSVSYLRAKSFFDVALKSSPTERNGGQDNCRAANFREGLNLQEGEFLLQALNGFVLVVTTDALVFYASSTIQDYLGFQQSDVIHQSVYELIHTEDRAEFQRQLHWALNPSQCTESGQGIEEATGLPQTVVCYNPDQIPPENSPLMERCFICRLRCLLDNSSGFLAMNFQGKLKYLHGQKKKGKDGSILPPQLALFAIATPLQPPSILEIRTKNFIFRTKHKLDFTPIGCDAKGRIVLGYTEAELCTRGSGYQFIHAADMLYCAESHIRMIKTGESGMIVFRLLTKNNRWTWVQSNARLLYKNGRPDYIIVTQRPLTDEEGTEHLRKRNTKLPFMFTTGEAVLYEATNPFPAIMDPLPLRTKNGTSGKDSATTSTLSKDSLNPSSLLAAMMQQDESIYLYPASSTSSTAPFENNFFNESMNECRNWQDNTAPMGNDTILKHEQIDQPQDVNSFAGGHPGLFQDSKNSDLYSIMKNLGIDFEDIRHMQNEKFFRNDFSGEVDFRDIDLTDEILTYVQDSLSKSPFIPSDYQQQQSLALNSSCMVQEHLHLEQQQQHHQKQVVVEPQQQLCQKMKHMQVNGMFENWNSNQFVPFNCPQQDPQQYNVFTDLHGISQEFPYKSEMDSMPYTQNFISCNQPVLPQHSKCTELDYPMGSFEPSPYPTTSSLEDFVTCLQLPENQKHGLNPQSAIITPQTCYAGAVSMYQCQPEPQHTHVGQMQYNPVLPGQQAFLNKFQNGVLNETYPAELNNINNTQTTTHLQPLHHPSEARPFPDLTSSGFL

Compound	Potency [1]	Potency [2]	Potency [3]	Potency (Aromatase (Homo sapiens))	outcome [4]	Potency [5]	outcome [6]	outcome [7]	outcome [8]	Potency [9]	Potency [10]	outcome [11]	outcome [12]	outcome [13]	outcome [14]	Potency [15]	Potency [16]	Potency [17]	outcome [18]	outcome [19]
COc1cc(C(=O)NC2CCCNC2)cc(OC)c1OC (stereo unspecified)	inactive	inactive	inactive	inactive	inactive	inactive	inactive	inactive	inactive	inactive	inactive	inactive	–	–	–	–	–	–	–	–
O=Cc1ccccc1S(=O)(=O)O	inactive	68.5 µM (active)	inactive	inactive	inactive	inactive	inactive	–	inactive	inactive	–	inactive	inactive	inactive	–	–	–	–	–	–
CCCCS	–	inactive	inactive	inactive	inactive	inactive	inactive	inactive	–	inactive	inactive	inactive	inactive	inactive	inactive	inactive	inactive	inactive	inactive	inactive
CCCCCCCCCCCCCCBr	–	inactive	inactive	inactive	inactive	inactive	inactive	inactive	inactive	inactive	–	inactive	inactive	inactive	inactive	inactive	inactive	inactive	inactive	inactive
Cc1ccc(NC(N)=O)cc1	–	inactive	inactive	inactive	inactive	inactive	inactive	inactive	inactive	inactive	inactive	inactive	–	inactive	inactive	inactive	inactive	inactive	inactive	inactive
CC(C)CC(=O)N[C@H](C(=O)N[C@H](C(=O)N[C@@H](CC(C)C)[C@@H](O)CC(=O)N[C@@H](C)C(=O)N[C@@H](CC(C)C)[C@@H](O)CC(=O)O)C(C)C)C(C)C (Isovaleryl-VV[Sta]A[Sta]-OH)	inactive	inactive	inactive	inactive	inactive	inactive	–	inactive	inactive	inactive	–	–	inactive	inactive	–	–	–	–	inactive	inactive
CCCCCCCCCCCCCCCC(=O)OC	–	inactive	inactive	inactive	inactive	inactive	inactive	inactive	inactive	inactive	inactive	inactive	inactive	inactive	inactive	inactive	inactive	inactive	inactive	inactive
CNC(C)=O	–	inactive	inactive	inactive	inactive	inactive	inactive	inactive	inactive	inactive	inactive	–	inactive	–	inactive	inactive	inactive	inactive	inactive	inactive
Cc1ccc(S(=O)(=O)NC(=O)NN2CC3CCCC3C2)cc1 (stereo unspecified)	–	inactive	inactive	inactive	inactive	inactive	inactive	inactive	inactive	inactive	inactive	inactive	inactive	inactive	inactive	inactive	inactive	inactive	inactive	inactive
